Laboratory results published in PubChem BioAssay (NCATS).
Records with an inconclusive call do not appear. The source made the active and inactive calls. The call rests on the fitted dose curve; in most records, active means well fitted curve in the direction sought with a large enough effect; inconclusive means small, poorly fitted or top-dose-only effect, or another doubt; inactive means no such curve, though single readings can be large; an effect the other way counts as inactive or inconclusive.

Legend:
[1] = qHTS of pediatric cancer cell lines to identify multiple opportunities for drug repurposing: Primary screen for SJ-GBM2 cells (AID 1347091)
Procedure, shortened: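 Viability measured as metabolically active cells via CellTiter-Glo luminescence following 48 hours of compound exposure, 11-point dilutions in confirmatory testing. 500-1,000 cells/well plated 5 hours before dosing; controls were DMSO and 2.3 µM bortezomib.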

[2] = qHTS of pediatric cancer cell lines to identify multiple opportunities for drug repurposing: Primary screen for A673 cells (AID 1347092); further: nearly all actives have a fitted effect of over 45% in size
Procedure, shortened: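 Cell viability of A673 measured by CellTiter-Glo ATP luminescence after 48 hours compound exposure. Dilution series spanned 0.78 nM to 46 µM (MIPE, 11-point) or 0.59 nM to 46 µM (NPC, 8-point); bortezomib 2.3 uM positive control.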

[3] = qHTS of pediatric cancer cell lines to identify multiple opportunities for drug repurposing: Primary screen for SK-N-MC cells (AID 1347093)
Procedure, shortened: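 Metabolically active cells were quantified by ATP-dependent luminescence (CellTiter-Glo, 15 min at room temperature) following 48 h treatment. Cells had been plated at 500-1,000 per well and settled for 5 h beforehand.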

[4] = qHTS of pediatric cancer cell lines to identify multiple opportunities for drug repurposing: Primary screen for NB-EBc1 cells (AID 1347095)
Procedure, shortened: (§1)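 Phenotypic viability qHTS, 48 h compound exposure, CellTiter-Glo luminescence read-out; multi-concentration dosing so that potency and efficacy derive directly from the primary screen's curves.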

[5] = qHTS of pediatric cancer cell lines to identify multiple opportunities for drug repurposing: Primary screen for U-2 OS cells (AID 1347096); further: nearly all actives have a fitted effect of over 50% in size
Procedure, shortened: (§2)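 Viability after 48 h compound treatment at 37C, 500-1,000 cells/well, read as ATP luminescence with CellTiter-Glo. Primary screens used 11-point (MIPE, 0.78 nM-46 µM) or 8-point (NPC, 0.59 nM-46 µM) final concentrations; follow-up screens used 11-point dilutions.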

[6] = qHTS of pediatric cancer cell lines to identify multiple opportunities for drug repurposing: Primary screen for SK-N-SH cells (AID 1347098); further: nearly all actives have a fitted effect of over 65% in size
Procedure, shortened: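 Cells (500-1,000/well) rested 5 h, then received compounds for 48 h; metabolically active cells were measured by CellTiter-Glo luminescence. Final concentrations spanned up to 46 µM (MIPE, 11-point) or 0.59 nM-46 µM (NPC, 8-point) in primary screens, 11-point in follow-ups.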

[7] = qHTS of pediatric cancer cell lines to identify multiple opportunities for drug repurposing: Primary screen for NB1643 cells (AID 1347099); further: nearly all actives have a fitted effect of over 50% in size
Procedure, shortened: as §1

[8] = qHTS of pediatric cancer cell lines to identify multiple opportunities for drug repurposing: Primary screen for LAN-5 cells (AID 1347100)
Procedure, shortened: as §2

[9] = qHTS of pediatric cancer cell lines to identify multiple opportunities for drug repurposing: Primary screen for BT-37 cells (AID 1347094)
Procedure, shortened: as §1

[10] = qHTS of pediatric cancer cell lines to identify multiple opportunities for drug repurposing: Primary screen for Saos-2 cells (AID 1347097); further: nearly all actives have a fitted effect of over 40% in size
Procedure, shortened: as §1

Measured: Potency
Potency means the concentration at half of the fitted maximal effect.

Oc1ccc([C@@H]2Oc3ccc(O)cc3[C@@H]3CCC[C@@H]32)cc1
active: [1] 13.2 µM | [2] 9.35 µM | [3] 4.18 µM | [4] 7.43 µM | [6] 24.1 µM | [7] 16.6 µM | [8] 10.5 µM
inactive: [5]

CN1C(C(=O)Nc2ccccn2)=C(O)c2sc(Cl)cc2S1(=O)=O
active: [2] 2.96 µM | [3] 4.69 µM | [4] 16.6 µM | [6] 9.61 µM | [7] 18.7 µM
inactive: [1] | [5]

Cn1cc(CNCC2CCN(c3ncc(C(=O)NO)cn3)CC2)c2ccccc21
active: [1] 0.0743 µM | [2] 0.0743 µM | [3] 0.0662 µM | [9] 0.109 µM | [5] 0.469 µM | [10] 0.148 µM | [6] 0.121 µM | [7] 0.148 µM | [8] 0.0526 µM

C=Cc1c(C)c2cc3nc(cc4[nH]c(cc5nc(cc1[nH]2)C(C)=C5CCC(=O)O)c(CCC(=O)OC)c4C)[C@@]1(C)C3=CC=C(C(=O)OC)[C@H]1C(=O)OC
active: [1] 0.59 µM | [2] 0.0372 µM | [3] 0.059 µM | [9] 0.0769 µM | [5] 0.372 µM | [10] 4.69 µM | [6] 0.121 µM

CCOC(=O)C1=C(C)NC(=S)NC1c1cccc(O)c1 (stereo not drawn)
inactive: [5]
active: [1] 0.0372 µM | [2] 0.0469 µM | [3] 0.264 µM | [4] 0.264 µM | [8] 0.187 µM

CC[C@@]1([C@@H]2O[C@@H]([C@H]3O[C@@](O)(CO)[C@H](C)C[C@H]3C)C[C@H]2C)CC[C@H]([C@]2(C)CC[C@]3(C[C@H](O)[C@@H](C)[C@@H]([C@@H](C)[C@@H](OC)[C@H](C)C(=O)O)O3)O2)O1
active: [1] 0.288 µM | [2] 0.162 µM | [9] 0.15 µM | [4] 0.182 µM | [10] 6.45 µM | [6] 10.5 µM | [7] 0.457 µM | [8] 0.129 µM

CC(=O)C1=C(O)C=C2Oc3c(C(C)=O)c(O)c(C)c(O)c3C2(C)C1=O (stereo not drawn)
active: [1] 2.35 µM | [2] 0.187 µM | [9] 1.37 µM | [10] 1.48 µM
inactive: [5] | [6]

Cc1cc(O)c2c(c1)C(=O)c1cccc(O)c1C2=O
not listed: [3] | [10]
inactive: all other assays above

CCOC(=O)C=C[C@H](C[C@@H]1CCNC1=O)NC(=O)[C@@H](CC(=O)[C@@H](NC(=O)c1cc(C)on1)C(C)C)Cc1ccc(F)cc1
not listed: [3] | [7] | [8]
inactive: all other assays above

O=C1c2cccc(O)c2C(=O)c2c(O)cc(CO)cc21
active: [7] 26.4 µM
not listed: [3] | [8]
inactive: all other assays above

CN(C)CC(=O)N1CCC(c2ccc(NC(=O)c3ncc(C#N)[nH]3)c(C3=CCCCC3)c2)CC1
active: [1] 18.7 µM | [2] 18.7 µM | [3] 1.66 µM | [4] 23.5 µM | [10] 18.7 µM | [6] 1.21 µM | [7] 18.7 µM | [8] 16.6 µM

CC(Oc1ccc(O)cc1)(P(=O)(O)O)P(=O)(O)O
not listed: [3]
inactive: all other assays above

CS(=O)(=O)N1CCc2c(-c3cnc(N)nc3)nc(N3CCOCC3)nc21
active: [1] 0.209 µM | [2] 0.935 µM | [3] 0.0372 µM | [10] 0.935 µM | [7] 0.469 µM

Cc1ccc([N+](=O)[O-])cc1S(=O)(=O)N(C)N=Cc1cnc2ccc(Br)cn12
active: [1] 0.118 µM | [2] 0.0074 µM | [9] 0.0385 µM | [4] 0.935 µM | [5] 0.118 µM | [10] 0.187 µM | [6] 0.0108 µM | [7] 0.0042 µM | [8] 0.0083 µM

C[C@H](NC(=O)C(C#N)=Cc1cccc(Br)n1)c1ccccc1
active: [1] 2.96 µM | [2] 14.8 µM | [3] 11.8 µM | [4] 7.43 µM | [7] 16.6 µM | [8] 16.6 µM

CON=C(C(=O)N[C@@H]1C(=O)N2C(C(=O)O)=C(Cn3ccc(=N)n3CCO)CS[C@H]12)c1csc(N)n1
inactive: [1] | [2] | [9] | [4] | [5] | [10]

C[C@H]1C[C@H]2[C@@H]3CCC4=CC(=O)C=C[C@]4(C)[C@@H]3C(=O)C[C@]2(C)[C@@]1(O)C(=O)CO
not listed: [3] | [8]
inactive: all other assays above

C#Cc1cccc(Nc2ncnc3cc(OCCOC)c(OCCO)cc23)c1
active: [1] 5.26 µM | [2] 0.187 µM | [9] 6.85 µM | [4] 5.26 µM | [10] 5.9 µM | [6] 3.83 µM | [8] 0.264 µM

C=C1C(=O)O[C@H]2[C@@H]1CCC(C)=CCC[C@@]1(C)O[C@@H]21
active: [1] 8.33 µM | [2] 7.43 µM | [3] 7.43 µM | [10] 3.32 µM | [6] 24.1 µM | [7] 8.33 µM

COc1cc([C@@H]2c3cc4c(cc3[C@H](O)[C@H]3COC(=O)[C@@H]23)OCO4)cc(OC)c1OC
active: [1] 0.0662 µM | [2] 0.0935 µM | [3] 0.0743 µM | [8] 0.0833 µM
inactive: [6]

O=C(C[C@@H]1CC=CCCC(=O)O[C@H](c2ccccc2)CNC1=O)NCc1ccc(Cl)cc1
not listed: [3] | [10]
inactive: all other assays above

c1cc(CN2CCCNCCNCCCNCC2)ccc1CN1CCCNCCNCCCNCC1
not listed: [3] | [6]
inactive: all other assays above

Nc1ncn([C@@H]2O[C@H](CO)[C@@H](O)[C@@H]2O)c(=O)n1
active: [1] 7.43 µM | [2] 4.69 µM | [9] 10.9 µM | [4] 16.6 µM | [8] 5.26 µM

CC(C)Oc1ccc(C(=O)N[C@H](CNC(=O)CN(C)C)Cc2ccc(-c3cn4cccc([C@H](C)O)c4n3)cc2)cc1Cl
inactive: [5]
active: [1] 0.148 µM | [2] 0.148 µM | [3] 0.148 µM | [10] 0.332 µM | [6] 15.2 µM

C#C[C@]1(O)CC[C@@H]2[C@@H]3CCC4=CC(=O)CC[C@@H]4[C@H]3CC[C@@]21CC
not listed: [3] | [6]
inactive: all other assays above

O=C(O)[C@H](CC(=O)N1C[C@@H]2CCCC[C@H]2C1)Cc1ccccc1
inactive: [1] | [2] | [9] | [5] | [10]

O=C(O)CCCCCC(=O)NN=C1CCCC1
not listed: [3] | [6]
inactive: all other assays above

CCCCCCCCCCCC(CC1OC(=O)C1CCCCCC)OC(=O)C(CC(C)C)NC=O (stereo not drawn)
inactive: [2] | [9] | [5] | [8]
active: [1] 9.35 µM | [4] 18.7 µM | [10] 14.8 µM

CCCNS(=O)(=O)Nc1ncnc(OCCOc2ncc(Br)cn2)c1-c1ccc(Br)cc1
inactive: [1] | [2] | [9] | [4] | [5] | [6]

C[C@H](O)[C@@H]1C(=O)N2C(C(=O)O)=C(S[C@@H]3CN[C@H](CNS(N)(=O)=O)C3)[C@@H](C)[C@@H]12
not listed: [3] | [6]
inactive: all other assays above

COc1ccc(Nc2nccc(NCCO)n2)cc1
not listed: [3] | [7]
inactive: all other assays above

CN(C)c1ccc2cc(C(=O)N[C@@H](CCCN=C(N)CCl)C(=O)NCc3ccccc3)ccc2c1
active: [1] 20.9 µM | [2] 0.469 µM | [3] 3.32 µM | [4] 23.5 µM | [10] 14.8 µM | [6] 21.5 µM | [7] 14.8 µM | [8] 1.05 µM

CCN(CC)CCCCNc1ncc2c(n1)N(C)C(=O)N(c1c(Cl)c(OC)cc(OC)c1Cl)C2
active: [1] 14.8 µM | [2] 18.7 µM | [3] 13.2 µM | [6] 6.81 µM | [7] 16.6 µM | [8] 20.9 µM
inactive: [5] | [10]

CC[C@H](CC[C@@H](C)[C@H]1CC[C@H]2[C@@H]3CC=C4C[C@@H](O)CC[C@]4(C)[C@@H]3CC[C@]12C)C(C)C
not listed: [3] | [6] | [7]
inactive: all other assays above

C=C[C@@H]1CN2CCC1C[C@H]2[C@H](O)c1ccnc2ccc(OC)cc12 (stereo partly drawn)
not listed: [3] | [7]
inactive: all other assays above

C#C[C@]1(O)CC[C@@H]2[C@@H]3CCc4cc(O)ccc4[C@H]3CC[C@@]21C
active: [1] 18.7 µM | [2] 14.8 µM | [3] 11.8 µM | [4] 13.2 µM | [10] 18.7 µM | [6] 24.1 µM | [7] 20.9 µM
